Here are results for ten molecules from PubChem BioAssay (NCATS).

Assay [1] is described as follows: qHTS profiling of the MIPE4 collection as inhibitors of Plasmodium falciparum (DD2) proliferation (Rep 2) (AID 743346). The following applies: P. falciparum Dd2 in erythrocytes, SYBR Green DNA, 72 h; at 28.5 µM unless noted. In a few lines:
(§1)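 Erythrocytes infected with P. falciparum (0.3% parasitemia, 2.5% hematocrit) incubated with compounds 72 h at 37 C, 5% CO2. Lysis with saponin/Triton buffer containing SYBR Green I, overnight at room temperature in the dark; DNA fluorescence (485/535 nm) normalised to 0.29 uM artemisinin and DMSO.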

The nature of assay [2]: qHTS profiling of the MIPE4 collection as inhibitors of Plasmodium falciparum (HB3) proliferation (AID 743347).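 Also: plate controls were DMSO vehicle wells for no effect and artemisinin wells for full effect.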 The following applies: P. falciparum HB3 in erythrocytes, SYBR Green DNA, 72 h; at 28.5 µM unless noted. In a few lines:
as §1

Assay [3] can be described thus: High-throughput drug toxicity screening in the BPDCN cell line Gen2.2 (AID 1224824).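 Also: cells exposed to compounds for 48 h before reading.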 The following applies: Gen2.2 BPDCN cells; at 45.8 µM (top of the series) unless noted. The procedure, abridged:
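Gen2.2, 500 cells/well, phenol red-free RPMI/10% FBS/Pen-Strep; 48 h cpd, 37 °C/5% CO2; CTG lum, 15 min RT. Norm: DMSO = 100%, bortezomib 9.2 uM final = 0%.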

A short description of assay [4]: High-throughput drug toxicity screening in the BPDCN cell line Cal-1 (AID 1224825). The following applies: Cal-1 BPDCN cell viability, qHTS; at 45.8 µM (top of the series) unless noted. The procedure, abridged: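 Exponentially growing Cal-1 cells, 500 per well in phenol red-free RPMI with 10% FBS, were exposed to compounds for 48 h at 37 °C, 5% CO2. Viability was read by CellTiter-Glo luminescence and normalised to DMSO (100%) and 9.2 uM bortezomib (0%).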

A short description of assay [5]: qHTS assay for measurement of the activity of small molecule inhibitors on Zika virus induced Caspase-3 activity in human iPSC derived neural progenitor cells (hNPCs) (AID 1224857; active = well fitted curve in the direction sought with a large enough effect; an effect the other way counts as inactive or inconclusive; also: % of control where 0% means no effect; nearly all actives have a fitted effect of over 65% in size). In a few lines: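 Cells were plated at 350 per well and grown 16 to 20 hours. Compound pretreatment lasted one hour, after which ZIKV (2 FFU/cell) was added for 6 hours. Percent inhibition was normalized between uninfected and infected controls.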

A short description of assay [6]: qHTS assay for measurement of the activity of small molecule inhibitors on Zika virus induced Caspase-3 activity in human astrocytoma cells (AID 1224859; active = well fitted curve in the direction sought with a large enough effect; an effect the other way counts as inactive or inconclusive;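 also: plate controls were ZIKV-infected untreated cells for no effect and uninfected cells for full effect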). The procedure, abridged:
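Percent inhibition of virus-induced caspase-3/7 signal is calculated against uninfected and ZIKV-infected control cells. Cells are SNB-19, infected at 2 FFU/cell for 6 h after 1 h compound exposure.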

Assay [7] in a line: qHTS Screen of the MIPE 4.0 Collection Against Ewings Sarcoma (EW8) (AID 1259255; active = well fitted curve in the direction sought with a large enough effect; an effect the other way counts as inactive or inconclusive; also: nearly all actives have a fitted effect of over 35% in size; also: potency is read from the fitted curve at half-maximal effect;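 as to viability: 100% = DMSO-treated cells and 0% = medium-only wells without cells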). In a few lines:
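Measured: ATP luminescence (CellTiter-Glo) 10 min after reagent addition, following 48 h drug treatment. Relative luciferase units converted to percent activity, with no-cell wells as full and DMSO wells as zero inhibition.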

Assay [8] is described as follows: qHTS profiling for inhibitors of Plasmodium falciparum (3D7) proliferation (AID 743322).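 Also: infected erythrocytes exposed to compound for 72 h before lysis; 100% = DMSO vehicle wells and 0% = 0.29 µM artemisinin.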 The following applies: P. falciparum 3D7 proliferation; at 28.7 µM (top of the series). In a few lines:
as §1

Assay [9] can be described thus: qHTS profiling for inhibitors of Plasmodium falciparum (DD2) proliferation (AID 743323). The following applies: lower = more inhibition; at 28.7 µM (top of the series). In a few lines: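 SYBR Green fluorescence (ex 485, em 535 nm) of lysed cultures gives parasite DNA content; wells normalized to artemisinin (0.29 uM) and DMSO controls. Infected red cells: 0.3% parasitemia, 2.5% hematocrit, 72 h, 37 C.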

The nature of assay [10]: qHTS profiling for inhibitors of Plasmodium falciparum (HB3) proliferation (AID 743324; active = well fitted curve in the direction sought with a large enough effect; an effect the other way counts as inactive or inconclusive;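 also: 100% = DMSO vehicle wells and 0% = artemisinin-treated control wells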). The following applies: Plasmodium falciparum HB3 blood-stage proliferation; at 28.7 µM (top of the series). The procedure, abridged:
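P. falciparum HB3 grown in erythrocytes (0.3% parasitemia, 2.5% hematocrit final) with compound for 72 h at 37 C, 5% CO2. Parasite DNA detected by SYBR Green after saponin/triton lysis overnight; normalized to 0.29 uM artemisinin and DMSO.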

A short description of assay [11]: qHTS profiling of the MIPE4 collection as inhibitors of Plasmodium falciparum (DD2) proliferation (AID 743345). The following applies: P. falciparum Dd2 in erythrocytes, SYBR Green DNA, 72 h; at 28.5 µM unless noted. The procedure, abridged: as §1
The nature of assay [12]: qHTS profiling of the MIPE4 collection as inhibitors of Plasmodium falciparum (3D7) proliferation (AID 743344).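 Also: scaled between DMSO vehicle wells and 0.29 µM artemisinin as full inhibition.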 The following applies: P. falciparum 3D7 in erythrocytes, SYBR Green DNA fluorescence, 72 h; at 28.5 µM unless noted. The procedure, abridged:
as §1

Assay [13] in a line: qHTS Assay for Identifying Gametocytocidal Compounds (AID 743244; active = well fitted curve in the direction sought with a large enough effect; an effect the other way counts as inactive or inconclusive;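 also: % is scaled to controls: 0 for no effect and ±100 for the full control effect; actives lower the fluorescent signal which means gametocytes are killed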). The following applies: P. falciparum 3D7 stage III-V gametocytes, alamarBlue, 72 h; max response: stronger effect = lower value. The procedure, abridged: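 3D7 gametocytes, stages III–V, 20,000/well; cpd 72 h, 37 °C/5% CO2; + alamarBlue 24 h; fluor. Ex 525/Em 598.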

Results filed as inconclusive are left out. Activity calls are given as the source filed them. Unless noted, no rule for the calls is given here.

On to `CC(=O)OC1C(C)OC(Oc2c(-c3ccc(O)cc3)oc3cc(O)cc(O)c3c2=O)C(O)C1OC(C)=O` (centres undefined), for which the parasite growth, % of control (lower = inhibition) in assay [1] is 32.5%. Also, the growth, % of control in assay [2] was determined as 4.99%. For the same molecule, in assay [3], the cell viability, % of control (lower = more cytotoxic) turned out to be 5.65%. The viability (% of control) in [4] was 7.44%. The Potency result in assay [5], in [6] and in assay [7] was “inactive” throughout.

`COc1cccc2c1CCCC2CCCN1CCN(C2CCCCC2)CC1` (centres undefined): the remaining parasite growth % (stronger effect = lower value) in [8] was -0.577%. In addition, the activity, percent of control in assay [9] came to 3.08%. This molecule also registered a remaining proliferation (% of control), lower = more inhibition in assay [10] of 1.97%. Moreover, in assay [11], the parasite growth remaining, % of DMSO control (lower = more inhibition) came out at 54.8%. The parasite growth, % of control (lower = inhibition) in [1] was 16.3%. In assay [2], this molecule displayed a growth, % of control of 5.02%. Also, in assay [3], the cell viability, % of control (lower = more cytotoxic) was 165%. Also, the viability (% of control) in assay [4] was determined as 11.1%. For the same molecule, the Potency result in assay [5] and in assay [6] was “inactive” each time.

The molecule `CCNc1cc(NC2CCC(O)CC2)nc(Nc2ccc3c(ccn3Cc3ccccc3)c2)n1` (centres undefined) showed a parasite growth, % of DMSO control in assay [12] of 4.9%. Besides, the parasite growth remaining, % of DMSO control (lower = more inhibition) in assay [11] stood at 6.69%. Moreover, the parasite growth, % of control (lower = inhibition) in [1] amounted to 15.2%. Also, the growth, % of control in [2] amounted to 9.27%. The cell viability, % of control (lower = more cytotoxic) in assay [3] came out at 21.8%. Also, in assay [4], the viability (% of control) was 2.13%. In addition, the Potency entry in [5] and in assay [6] was “inactive” each time.

Consider `O=C(O)c1c(Cl)c(Cl)c(Cl)c(Cl)c1-c1c2cc(I)c(=O)c(I)c-2oc2c(I)c(O)c(I)cc12`, for which the max response in [13] is -8.78% (inactive). The molecule also had a parasite growth, % of DMSO control in [12] of 83.8%. This molecule also came in with a parasite growth remaining, % of DMSO control (lower = more inhibition) in assay [11] of 97.1%. The parasite growth, % of control (lower = inhibition) in assay [1] amounted to 80.2%. The same molecule had a growth, % of control in assay [2] of 88.8%. In addition, the cell viability, % of control (lower = more cytotoxic) in [3] is 96.1%. Besides, in assay [4], the viability (% of control) stood at 55.1%. Further, the Potency result in assay [5] and in assay [6] was “inactive” throughout.

As for `COc1ccc2cc(-c3nc(-c4ccc(S(C)=O)cc4)[nH]c3-c3ccncc3)ccc2c1` (centres undefined), the parasite growth, % of DMSO control in assay [12] came out at 6.21%. For the same molecule, the parasite growth remaining, % of DMSO control (lower = more inhibition) in [11] is 9.3%. Moreover, in assay [1], the parasite growth, % of control (lower = inhibition) was found to be 10.6%. Besides, the cell viability, % of control (lower = more cytotoxic) in [3] worked out at 470%. In addition, in [4], the viability (% of control) came out at 65.1%. Moreover, the Potency entry in assay [5] and in assay [6] was “inactive” each time.

In the case of `COc1ccc(C2CC(c3ccccc3)=NN2c2ccc(S(N)(=O)=O)cc2)cc1` (centres undefined), the max response in [13] was -8.6% (inactive). The remaining parasite growth % (stronger effect = lower value) in [8] is 23.3%. Also, in assay [9], the activity, percent of control amounted to 40.1%. Besides, the remaining proliferation (% of control), lower = more inhibition in [10] came to 19.1%. This molecule also showed a parasite growth, % of DMSO control in assay [12] of 50.4%. Further, in assay [11], the parasite growth remaining, % of DMSO control (lower = more inhibition) turned out to be 99.9%. For the same molecule, the parasite growth, % of control (lower = inhibition) in assay [1] stood at 46.5%. Also, the cell viability, % of control (lower = more cytotoxic) in assay [3] was 76.6%. Also, the viability (% of control) in assay [4] came out at 27.3%. In addition, the Potency result in [5] and in [6] was “inactive” each time.

In assay [12], `COc1ccc2cccc(CCNC(C)=O)c2c1` gave a parasite growth, % of DMSO control of 56.4%. For the same molecule, in assay [1], the parasite growth, % of control (lower = inhibition) is 72.6%. In [2], this molecule displayed a growth, % of control of 41%. Further, the cell viability, % of control (lower = more cytotoxic) in [3] was determined as 206%. Moreover, the viability (% of control) in assay [4] worked out at 132%. For the same molecule, the Potency entry in assay [5], in [6] and in [7] was “inactive” in each case.

Take `COc1cc(Nc2ncc(F)c(Nc3ccc4c(n3)NC(=O)C(C)(C)O4)n2)cc(OC)c1OC`: the remaining parasite growth % (stronger effect = lower value) in assay [8] turned out to be 83%. Further, the activity, percent of control in [9] amounted to 89.1%. The same molecule displayed a remaining proliferation (% of control), lower = more inhibition in [10] of 58.2%. The parasite growth, % of DMSO control in assay [12] was 5.27%. The parasite growth remaining, % of DMSO control (lower = more inhibition) in assay [11] is 7%. Further, the cell viability, % of control (lower = more cytotoxic) in assay [3] is 53.6%. The viability (% of control) in [4] amounted to 58.1%. In addition, the Potency entry in assay [5] and in assay [6] was “inactive” each time.

`CC[C@H]1OC(=O)[C@H](C)C(=O)[C@H](C)[C@@H](O[C@H]2O[C@H](C)C[C@H](N(C)C)[C@@H]2O)[C@](C)(OC)C[C@@H](C)C(=O)[C@H](C)[C@H]2N(CCCCn3cnc(-c4cccnc4)c3)C(=O)O[C@]12C` came in with a parasite growth remaining, % of DMSO control (lower = more inhibition) in assay [11] of 14.5%. In addition, the parasite growth, % of control (lower = inhibition) in assay [1] was found to be 32.9%. The molecule also returned a growth, % of control in assay [2] of 9.46%. Moreover, the cell viability, % of control (lower = more cytotoxic) in assay [3] worked out at 122%. The viability (% of control) in [4] was 93.6%. In addition, the Potency entry in [5] and in assay [6] was “inactive” throughout. Moreover, the Potency in [7] is 20.9 µM (active).

As for `OC[C@H]1O[C@@H](n2cnc3c2NC=NC[C@@H]3O)C[C@H]1O`, the max response in [13] is 12.6% (inactive). The remaining parasite growth % (stronger effect = lower value) in assay [8] amounted to 97.1%. Besides, the activity, percent of control in assay [9] is 106%. Further, the remaining proliferation (% of control), lower = more inhibition in assay [10] is 99.7%. The molecule further came in with a parasite growth, % of DMSO control in [12] of 81.4%. In addition, the parasite growth remaining, % of DMSO control (lower = more inhibition) in assay [11] was 92.5%. In [1], the parasite growth, % of control (lower = inhibition) amounted to 146%. Besides, in assay [2], the growth, % of control worked out at 97.8%. Further, the cell viability, % of control (lower = more cytotoxic) in [3] was determined as 188%. The viability (% of control) in assay [4] was 109%. For the same molecule, the Potency result in assay [5] and in assay [6] was “inactive” in each case.
